The source of these data is the supplement of paper PMC12494721.

Counter-ions that a name gives are not always drawn.

In one test the test system is Ruminococcus gnavus DSM 108212. In words: fold change of Tryptamine concentration vs plate DMSO controls (fold change (ratio)); higher = more amine produced, active = hit call of the paper (significant change in both replicates, either direction). The note with it: 20 µM; incubation time: 27 h, anaerobic, 37 °C. The method, boiled down: (§1)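 In 80 µL wells, cultures of four gut bacterial strains in mGAM started at OD 0.1 before a 1:1 dilution and grew anaerobically at 37 °C for 27 h. Compounds were added to 20 µM final, except sweeteners at 50 µM final. After extraction of whole cultures with cold acetonitrile/methanol plus 0.1% formic acid and centrifugation, amines were measured by LC–triple-quadrupole MS in dynamic MRM mode against external calibration curves, with within-batch drift correction. Values give fold change over DMSO controls on the same plate, averaged across 2 biological replicates.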
On to `C#C[C@]1(O)C=C[C@H]2[C@@H]3CCC4=CC(=O)CC[C@@H]4[C@H]3CC[C@@]21CC` [Gestodene], for which the “fold change of Tryptamine concentration” value was 1.01 (inactive).

On to `O=C(O)COc1ccc(Cl)cc1Cl`, for which the “fold change of Tryptamine concentration” value was 0.967 (inactive).

As to `CC1COC(Cn2cncn2)(c2ccc(Oc3ccc(Cl)cc3)cc2Cl)O1` (configuration not stated), the “fold change of Tryptamine concentration” value is 0.934 (inactive).

As to `CC(C)OC(=O)Nc1cccc(Cl)c1`, the “fold change of Tryptamine concentration” value is 1.02 (inactive).

On to `CCOc1ccc(C(C)(C)COCc2cccc(Oc3ccccc3)c2)cc1`, for which the “fold change of Tryptamine concentration” value was 1.05 (inactive).

For `COC(=O)N(OC)c1ccccc1COc1ccn(-c2ccc(Cl)cc2)n1`, the “fold change of Tryptamine concentration” value is 0.921 (inactive).

On to `CC(O)(CS(=O)(=O)c1ccc(F)cc1)C(=O)Nc1ccc(C#N)c(C(F)(F)F)c1` (configuration not stated) [Bicalutamide], for which the “fold change of Tryptamine concentration” value was 1.06 (inactive).

As for `CON(C)C(=O)Nc1ccc(Cl)c(Cl)c1`, the “fold change of Tryptamine concentration” value was 0.969 (inactive).

For the compound `C[N+]1(C)[C@@H]2CC[C@H]1C[C@@H](OC(=O)C(CO)c1ccccc1)C2` (some centres not stated) [Methylatropine nitrate], the “fold change of Tryptamine concentration” value is 1 (inactive).

Regarding `COCc1cnc(C2=NC(C)(C(C)C)C(=O)N2)c(C(=O)O)c1` (configuration not stated), the “fold change of Tryptamine concentration” value was 1.17 (inactive).

Take `CO/N=C(/C(=O)OC)c1ccccc1CO/N=C(\C)c1cccc(C(F)(F)F)c1`: the “fold change of Tryptamine concentration” value is 0.991 (inactive).

Take `COC(=O)N(C(=O)N1CO[C@@]2(C(=O)OC)Cc3cc(Cl)ccc3C2=N1)c1ccc(OC(F)(F)F)cc1`: the “fold change of Tryptamine concentration” value was 1.03 (inactive).

Regarding `COc1ccc(C(CN(C)C)C2(O)CCCCC2)cc1` (configuration not stated) [Venlafaxine], the “fold change of Tryptamine concentration” value was 1.01 (inactive).

`C1CCc2nnnn2CC1` [Pentylenetetrazole]: the “fold change of Tryptamine concentration” value was 0.836 (inactive).

For the compound `CC(C)CC(N(C)C)C1(c2ccc(Cl)cc2)CCC1` (configuration not stated) [Sibutramine hydrochloride], the “fold change of Tryptamine concentration” value is 0.985 (inactive).

With `OC(c1ccccc1)(c1ccccc1)C1CCNCC1` [Azacyclonol], the “fold change of Tryptamine concentration” value was 1.07 (inactive).

Regarding `CNC(=O)Oc1cccc(/N=C/N(C)C)c1`, the “fold change of Tryptamine concentration” value is 0.993 (inactive).

Consider `O=C(O)c1nc(Cl)ccc1Cl`, for which the “fold change of Tryptamine concentration” value is 0.915 (inactive).

Regarding `CNC(=O)c1cc(C#N)cc(C)c1NC(=O)c1cc(Br)nn1-c1ncccc1Cl`, the “fold change of Tryptamine concentration” value was 1.06 (inactive).

Regarding `C[N+]1([O-])[C@@H]2C[C@@H](OC(=O)[C@H](CO)c3ccccc3)C[C@H]1[C@@H]1O[C@@H]12` (some centres not stated) [Scopolamin-N-oxide hydrobromide], the “fold change of Tryptamine concentration” value was 1.13 (inactive).

For `CCC(=O)O[C@@](Cc1ccccc1)(c1ccccc1)[C@@H](C)CN(C)C` [Levopropoxyphene napsylate], the “fold change of Tryptamine concentration” value is 1.01 (inactive).

Regarding `CNC(=O)CSP(=S)(OC)OC`, the “fold change of Tryptamine concentration” value was 1.13 (inactive).

Turning to `CC(C)[N+](C)(CCC(C(N)=O)(c1ccccc1)c1ccccc1)C(C)C` [Isopropamide iodide], the “fold change of Tryptamine concentration” value is 0.909 (inactive).

With `COCC(=O)N(c1c(C)cccc1C)[C@H](C)C(=O)OC`, the “fold change of Tryptamine concentration” value is 1.02 (inactive).

As for `O=C1c2ccccc2C(=O)N1SC(Cl)(Cl)Cl`, the “fold change of Tryptamine concentration” value was 0.999 (inactive).

In the case of `O=C1C2CC=CCC2C(=O)N1SC(Cl)(Cl)Cl` (configuration not stated), the “fold change of Tryptamine concentration” value was 1.04 (inactive).

For `CN(C)C(=O)Oc1cc(OC(=O)N(C)C)cc(C(O)CNC(C)(C)C)c1` (configuration not stated) [Bambuterol hydrochloride], the “fold change of Tryptamine concentration” value was 1.02 (inactive).

Take `CC(C)N(C)S(=O)(=O)NC(=O)c1cc(-n2c(=O)cc(C(F)(F)F)n(C)c2=O)c(F)cc1Cl`: the “fold change of Tryptamine concentration” value was 0.884 (inactive).

Consider `CC[C@H]1CCC[C@H](O[C@H]2CC[C@H](N(C)C)[C@@H](C)O2)[C@@H](C)C(=O)C2=C[C@@H]3[C@@H](C=C(C)[C@@H]4C[C@@H](O[C@@H]5O[C@@H](C)[C@H](OC)[C@@H](OC)[C@H]5OC)C[C@@H]34)[C@@H]2CC(=O)O1.CC[C@H]1CCC[C@H](O[C@H]2CC[C@H](N(C)C)[C@@H](C)O2)[C@@H](C)C(=O)C2=C[C@H]3[C@@H]4C[C@H](O[C@@H]5O[C@@H](C)[C@H](OC)[C@@H](OC)[C@H]5OC)C[C@H]4C=C[C@H]3C2CC(=O)O1`, for which the “fold change of Tryptamine concentration” value is 0.984 (inactive).

As for `C[N+]1(C)CCCC(OC(=O)C(O)(c2ccccc2)c2ccccc2)C1` (configuration not stated) [Mepenzolate bromide], the “fold change of Tryptamine concentration” value was 1.03 (inactive).

`COc1cccc(C(=O)NN(C(=O)c2cc(C)cc(C)c2)C(C)(C)C)c1C`: the “fold change of Tryptamine concentration” value was 0.932 (inactive).

In the case of `Cc1cccc(C)c1NC1=NCCCS1` [Xylazine], the “fold change of Tryptamine concentration” value was 1 (inactive).

Take `CCN(C)C(=O)Oc1cccc([C@H](C)N(C)C)c1` [Rivastigmine]: the “fold change of Tryptamine concentration” value was 1.13 (inactive).

With `CCCCCCCCCCCCN=C(N)N`, the “fold change of Tryptamine concentration” value is 0.896 (inactive).

Take `CO/C=C(/C(=O)OC)c1ccccc1Oc1cc(Oc2ccccc2C#N)ncn1`: the “fold change of Tryptamine concentration” value is 1.01 (inactive).

Regarding `O=C(O[C@H]1C[N+]2(CCCOc3ccccc3)CCC1CC2)C(O)(c1cccs1)c1cccs1` [Aclidinium bromide], the “fold change of Tryptamine concentration” value was 0.985 (inactive).

The test system of the next test is Escherichia coli IAI1. In words: fold change of Putrescine concentration vs plate DMSO controls (fold change (ratio)); higher = more amine produced, active = hit call of the paper (significant change in both replicates, either direction). The note with it: 20 µM; incubation time: 27 h, anaerobic, 37 °C. In short, it runs like this:
as §1
In the case of `C#C[C@]1(O)C=C[C@H]2[C@@H]3CCC4=CC(=O)CC[C@@H]4[C@H]3CC[C@@]21CC` [Gestodene], the “fold change of Putrescine concentration” value was 1.02 (inactive).

`O=C(O)COc1ccc(Cl)cc1Cl`: the “fold change of Putrescine concentration” value is 1 (inactive).

Take `CC1COC(Cn2cncn2)(c2ccc(Oc3ccc(Cl)cc3)cc2Cl)O1` (configuration not stated): the “fold change of Putrescine concentration” value was 1.02 (inactive).

Regarding `CC(C)OC(=O)Nc1cccc(Cl)c1`, the “fold change of Putrescine concentration” value was 0.987 (inactive).

For the compound `CCOc1ccc(C(C)(C)COCc2cccc(Oc3ccccc3)c2)cc1`, the “fold change of Putrescine concentration” value is 1.01 (inactive).

As for `COC(=O)N(OC)c1ccccc1COc1ccn(-c2ccc(Cl)cc2)n1`, the “fold change of Putrescine concentration” value was 1.04 (inactive).

`CC(O)(CS(=O)(=O)c1ccc(F)cc1)C(=O)Nc1ccc(C#N)c(C(F)(F)F)c1` (configuration not stated) [Bicalutamide]: the “fold change of Putrescine concentration” value is 1.08 (inactive).

For the compound `CON(C)C(=O)Nc1ccc(Cl)c(Cl)c1`, the “fold change of Putrescine concentration” value was 0.982 (inactive).

As for `C[N+]1(C)[C@@H]2CC[C@H]1C[C@@H](OC(=O)C(CO)c1ccccc1)C2` (some centres not stated) [Methylatropine nitrate], the “fold change of Putrescine concentration” value was 0.932 (inactive).

Turning to `COCc1cnc(C2=NC(C)(C(C)C)C(=O)N2)c(C(=O)O)c1` (configuration not stated), the “fold change of Putrescine concentration” value is 0.961 (inactive).

With `CO/N=C(/C(=O)OC)c1ccccc1CO/N=C(\C)c1cccc(C(F)(F)F)c1`, the “fold change of Putrescine concentration” value was 0.982 (inactive).

Regarding `COC(=O)N(C(=O)N1CO[C@@]2(C(=O)OC)Cc3cc(Cl)ccc3C2=N1)c1ccc(OC(F)(F)F)cc1`, the “fold change of Putrescine concentration” value was 0.945 (inactive).

As for `COc1ccc(C(CN(C)C)C2(O)CCCCC2)cc1` (configuration not stated) [Venlafaxine], the “fold change of Putrescine concentration” value is 1.04 (inactive).

Turning to `C1CCc2nnnn2CC1` [Pentylenetetrazole], the “fold change of Putrescine concentration” value is 0.994 (inactive).

In the case of `CC(C)CC(N(C)C)C1(c2ccc(Cl)cc2)CCC1` (configuration not stated) [Sibutramine hydrochloride], the “fold change of Putrescine concentration” value was 1.01 (inactive).

For `OC(c1ccccc1)(c1ccccc1)C1CCNCC1` [Azacyclonol], the “fold change of Putrescine concentration” value was 1.02 (inactive).

For the compound `CNC(=O)Oc1cccc(/N=C/N(C)C)c1`, the “fold change of Putrescine concentration” value was 0.96 (inactive).

Turning to `O=C(O)c1nc(Cl)ccc1Cl`, the “fold change of Putrescine concentration” value is 0.975 (inactive).

`CNC(=O)c1cc(C#N)cc(C)c1NC(=O)c1cc(Br)nn1-c1ncccc1Cl`: the “fold change of Putrescine concentration” value was 0.935 (inactive).

On to `C[N+]1([O-])[C@@H]2C[C@@H](OC(=O)[C@H](CO)c3ccccc3)C[C@H]1[C@@H]1O[C@@H]12` (some centres not stated) [Scopolamin-N-oxide hydrobromide], for which the “fold change of Putrescine concentration” value is 1 (inactive).

Consider `CCC(=O)O[C@@](Cc1ccccc1)(c1ccccc1)[C@@H](C)CN(C)C` [Levopropoxyphene napsylate], for which the “fold change of Putrescine concentration” value is 1.03 (inactive).

`CNC(=O)CSP(=S)(OC)OC`: the “fold change of Putrescine concentration” value is 0.998 (inactive).

Regarding `CC(C)[N+](C)(CCC(C(N)=O)(c1ccccc1)c1ccccc1)C(C)C` [Isopropamide iodide], the “fold change of Putrescine concentration” value is 1.24 (inactive).

For the compound `COCC(=O)N(c1c(C)cccc1C)[C@H](C)C(=O)OC`, the “fold change of Putrescine concentration” value is 1.02 (inactive).

As to `O=C1c2ccccc2C(=O)N1SC(Cl)(Cl)Cl`, the “fold change of Putrescine concentration” value was 1.05 (inactive).

For the compound `O=C1C2CC=CCC2C(=O)N1SC(Cl)(Cl)Cl` (configuration not stated), the “fold change of Putrescine concentration” value was 1 (inactive).

On to `CN(C)C(=O)Oc1cc(OC(=O)N(C)C)cc(C(O)CNC(C)(C)C)c1` (configuration not stated) [Bambuterol hydrochloride], for which the “fold change of Putrescine concentration” value was 0.988 (inactive).

As to `CC(C)N(C)S(=O)(=O)NC(=O)c1cc(-n2c(=O)cc(C(F)(F)F)n(C)c2=O)c(F)cc1Cl`, the “fold change of Putrescine concentration” value is 0.983 (inactive).

As for `CC[C@H]1CCC[C@H](O[C@H]2CC[C@H](N(C)C)[C@@H](C)O2)[C@@H](C)C(=O)C2=C[C@@H]3[C@@H](C=C(C)[C@@H]4C[C@@H](O[C@@H]5O[C@@H](C)[C@H](OC)[C@@H](OC)[C@H]5OC)C[C@@H]34)[C@@H]2CC(=O)O1.CC[C@H]1CCC[C@H](O[C@H]2CC[C@H](N(C)C)[C@@H](C)O2)[C@@H](C)C(=O)C2=C[C@H]3[C@@H]4C[C@H](O[C@@H]5O[C@@H](C)[C@H](OC)[C@@H](OC)[C@H]5OC)C[C@H]4C=C[C@H]3C2CC(=O)O1`, the “fold change of Putrescine concentration” value was 1.02 (inactive).

As to `C[N+]1(C)CCCC(OC(=O)C(O)(c2ccccc2)c2ccccc2)C1` (configuration not stated) [Mepenzolate bromide], the “fold change of Putrescine concentration” value was 0.871 (inactive).

For `COc1cccc(C(=O)NN(C(=O)c2cc(C)cc(C)c2)C(C)(C)C)c1C`, the “fold change of Putrescine concentration” value was 1.03 (inactive).

Regarding `Cc1cccc(C)c1NC1=NCCCS1` [Xylazine], the “fold change of Putrescine concentration” value was 1.03 (inactive).

Regarding `CCN(C)C(=O)Oc1cccc([C@H](C)N(C)C)c1` [Rivastigmine], the “fold change of Putrescine concentration” value is 0.958 (inactive).

For `CCCCCCCCCCCCN=C(N)N`, the “fold change of Putrescine concentration” value was 1.01 (inactive).

With `CO/C=C(/C(=O)OC)c1ccccc1Oc1cc(Oc2ccccc2C#N)ncn1`, the “fold change of Putrescine concentration” value was 1.04 (inactive).

As to `O=C(O[C@H]1C[N+]2(CCCOc3ccccc3)CCC1CC2)C(O)(c1cccs1)c1cccs1` [Aclidinium bromide], the “fold change of Putrescine concentration” value is 1.08 (inactive).
